Experimental data taken from PubChem BioAssay AID1159580 (chemical genetic matrix, 2015).
Out of some 5,500 compounds screened, about 2,000 (36%) were called active. Not shown: some 18% with an inconclusive outcome. Cut-off read from the data, not from the text of the source: active = normalized growth mostly below about 0.91 (no sharp cut-off); inconclusive = no clear call, values can overlap the other calls; inactive = mostly above about 0.92. Some of the results follow.

Assay: chemical genetic growth profiling, strain panel (AID 1159580);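 note: tested at 20 µM; growth read once vehicle control cultures reached saturation at 30 °C; 1 = growth at the plate median or of vehicle wells; lower values mean less growth of the strain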
Settings: growth OD
[1] = S. cerevisiae deletion strains, locus YGR078C, strain PAC10, stronger effect = lower value
[2] = S. cerevisiae deletion strains, locus YNL322C, strain KRE1, stronger effect = lower value

Measured: normalized growth

CCC(C)N(C)C(=O)c1cc2ccccc2c(-c2ccccc2Cl)n1 (stereo unspecified)
inactive: S. cerevisiae deletion strains, locus YAL040C, strain CLN3, stronger effect = lower value 0.965 | S. cerevisiae deletion strains, locus YDR363W, strain ESC2, stronger effect = lower value 0.973 | S. cerevisiae deletion strains, locus YER002W, strain NOP16, stronger effect = lower value 1.03 | [1] 0.998 | S. cerevisiae deletion strains, locus YNL175C, strain NOP13, stronger effect = lower value 1 | S. cerevisiae deletion strains, locus YNL197C, strain WHI3, stronger effect = lower value 0.95 | S. cerevisiae deletion strains, locus YNL224C, strain SQS1, stronger effect = lower value 0.988 | [2] 0.987 | S. cerevisiae deletion strains, locus YOR083W, strain WHI5 (second series), stronger effect = lower value 0.955

S=c1[nH]c2ccccc2[nH]1
inactive: S. cerevisiae deletion strains, locus YAL013W, strain DEP1, stronger effect = lower value 0.988 | S. cerevisiae deletion strains, locus YBR229C, strain ROT2, stronger effect = lower value 1.01 | S. cerevisiae deletion strains, locus YDL101C, strain DUN1, stronger effect = lower value 1.02 | S. cerevisiae deletion strains, locus YDR150W, strain NUM1, stronger effect = lower value 0.993 | S. cerevisiae deletion strains, locus YEL061C, strain CIN8, stronger effect = lower value 0.982 | [1] 1.02 | S. cerevisiae deletion strains, locus YHR030C, strain SLT2, stronger effect = lower value 1 | S. cerevisiae deletion strains, locus YHR087W, strain rtc3, stronger effect = lower value 1.01 | S. cerevisiae deletion strains, locus YJR043C, strain POL32, stronger effect = lower value 0.988 | S. cerevisiae deletion strains, locus YJR075W, strain HOC1, stronger effect = lower value 1.01 | S. cerevisiae deletion strains, locus YLR039C, strain RIC1, stronger effect = lower value 0.99 | S. cerevisiae deletion strains, locus YLR058C, strain SHM2 (second series), stronger effect = lower value 0.991 | S. cerevisiae deletion strains, locus YLR085C, strain ARP6, stronger effect = lower value 0.976 | S. cerevisiae deletion strains, locus YLR262C, strain YPT6, stronger effect = lower value 0.986 | S. cerevisiae deletion strains, locus YML094W, strain GIM5, stronger effect = lower value 1.06 | S. cerevisiae deletion strains, locus YMR219W, strain ESC1, stronger effect = lower value 0.999 | S. cerevisiae deletion strains, locus YMR263W, strain SAP30, stronger effect = lower value 0.984 | S. cerevisiae deletion strains, locus YMR307W, strain GAS1, stronger effect = lower value 0.87 | S. cerevisiae deletion strains, locus YNL128W, strain TEP1, stronger effect = lower value 1.02 | S. cerevisiae deletion strains, locus YNL153C, strain GIM3, stronger effect = lower value 1.01 | S. cerevisiae deletion strains, locus YNL298W, strain CLA4 (second series), stronger effect = lower value 0.997 | [2] 1 | S. cerevisiae deletion strains, locus YNR030W, strain Alg12, stronger effect = lower value 1.01 | S. cerevisiae deletion strains, locus YPL055C, strain LGE1, stronger effect = lower value 0.961 | S. cerevisiae deletion strains, locus YPL241C, strain CIN2, stronger effect = lower value 1.03 | S. cerevisiae deletion strains, locus YPR135W, strain CTF4, stronger effect = lower value 1.01 | S. cerevisiae strains, strain wild type, stronger effect = lower value 0.995
